Screening results: PubChem, several laboratories
CFTR F508del cor = correctors of CFTR F508del function in bronchial epithelial cells; CFBE cells, YFP halide quenching; stimulated with forskolin plus potentiator P3; % fluorescence drop versus neutral controls; activity (quench increase), % at 7.58 µM; 350,000 tested, 0.36% active;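 active = mean added fluorescence quench of at least 8% versus neutral control, with both replicates also reaching 8%; inconclusive = only one of the mean or replicate conditions met; inactive = mean below 8% and not both replicates reaching 8%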;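 also: cells transiently co-express mutant CFTR-F508del with the halide-sensitive YFP; corrector assay measuring rescue of mutant channel to the surface after 24 h compound exposure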
EWS-Fli block = EWS/Fli transcriptional activity inhibition; A673 NR0B1-luciferase reporter, viability-normalised; inhibition, % at 12.6 µM; 350,000 tested, 0.67% active;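 active = mean inhibition of at least 50% after viability correction, with every replicate also passing that limit; inconclusive = mean reaches 50% but only one of two replicates passes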;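 also: firefly luciferase signal divided by Alamar Blue viability fluorescence both relative to DMSO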
Env fusion inh = inhibitors of HIV Env-mediated cell fusion; HeLa-JRFL Env/CEM21 cell fusion, luciferase; inhibition, % at 12.3 µM; 360,000 tested, 1.1% active; AID 651610;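 active = mean replicate inhibition score of at least 50 and every replicate individually at or above 50; inconclusive = only one of the two criteria met; inactive = mean below 50 and not all replicates reaching 50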;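 also: 0% = plate neutral controls and 100% = maraviroc near 300 nM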
PAX8 reporter = lowers PAX8-driven luciferase in RMG-I cells; RMG-I TPO-luciferase reporter, SteadyGlo, 24 h; inhibition, % at 12.6 µM; 360,000 tested, 1.2% active;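 active = mean replicate inhibition at least 60% with every replicate also reaching 60%; inconclusive = only one of the two criteria is met; inactive = mean below 60% and not all replicates reaching 60%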;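 also: luciferase light reporting Pax8 driven TPO promoter activity; plate controls were median of neutral control wells for no effect and mitoxantrone controls for full effect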
FXN GAA850 act = increases GAA850 frataxin promoter reporter activity | AID 540364 | activation, % at 6 µM | 360,000 tested, 0.56% active | HEK293 lucGAA850 FXN promoter luciferase reporter, 24 h; percent of 10 µM SAHA response;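 active = activation above the average of all compounds screened plus 3 SD, cutoff fixed separately per campaign, cut at about 7.5% in these data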;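 also: 0% = DMSO wells and 100% = 10 µM SAHA wells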
An asterisk follows results filed as active; [ ] = another dose, or the depositor's remark. This is a sample that favours compounds with a hit; in the whole collection about 2.5% have one here.

Screening O[C@@H]1[C@@H](O)C=C2CCN3Cc4cc5c(cc4[C@H]1C23)OCO5 (stereo partly drawn) returned CFTR F508del cor -5, EWS-Fli block 44, PAX8 reporter 102* and FXN GAA850 act -11.
CCNC(=O)c1cc2c(c(-c3cccc(-c4ccncc4)c3)n1)[C@H](CCO)N(S(=O)(=O)CC)C2 was read as CFTR F508del cor 3, EWS-Fli block 55* and Env fusion inh -345[16.7 µM].
Screening O=C(Nc1ccccc1)c1ccc(Nc2c([N+](=O)[O-])cc([N+](=O)[O-])c3ccccc23)cc1 returned Env fusion inh 37, PAX8 reporter 18 and FXN GAA850 act -1.
Screening COc1ccc(-c2csc(NC(=O)c3ccccc3NS(=O)(=O)c3ccc(C)cc3)n2)cc1 returned CFTR F508del cor 2, EWS-Fli block 15, PAX8 reporter 0 and FXN GAA850 act -2.
Cc1ccc(N2CC(C(=O)N(C)CC(=O)Nc3ccc(Cl)c(C(F)(F)F)c3)CC2=O)cc1 (stereo not drawn) was read as CFTR F508del cor 9.2*, EWS-Fli block 9, Env fusion inh 31, PAX8 reporter 25 and FXN GAA850 act 1.
`O=C(C[C@@H]1C/C=C/CC[C@@H](Cc2ccc(F)cc2)C(=O)O[C@H](c2ccccc2)CNC1=O)NCCO` gave CFTR F508del cor 1, EWS-Fli block -8, Env fusion inh 83*, PAX8 reporter -2 and FXN GAA850 act 6.
For CCCCN(C)C(=O)c1oc2ccc(S(=O)(=O)N3CCCCCC3)cc2c1C the results were Env fusion inh 61* and FXN GAA850 act 2.
`COc1cc2c(c(OC)c1OC)[C@@]1(c3ccccc3)CCCC[C@H]1[C@@H]2NC(=O)C(F)(F)F` gave CFTR F508del cor -1, EWS-Fli block -1, Env fusion inh 87* and PAX8 reporter -16.
For CCCCCn1c2c(c(=N)c3ccccc31)CCC2 the results were CFTR F508del cor 0, EWS-Fli block 22, Env fusion inh 19, PAX8 reporter 67* and FXN GAA850 act -3.
Screening NNC(=O)c1ccc(N2CCc3ccccc32)c([N+](=O)[O-])c1 returned CFTR F508del cor -1, EWS-Fli block -15, Env fusion inh 9, PAX8 reporter -18 and FXN GAA850 act -1.
For C[C@@H]1CN([C@H](C)CO)C(=O)Cc2cc(NC(=O)Nc3ccccc3)ccc2O[C@H]1CN(C)C(=O)Nc1ccccc1 the results were CFTR F508del cor -2, EWS-Fli block -2, Env fusion inh -3[16.7 µM] and PAX8 reporter -6.
C=C1CCN([C@H](C(=O)OCc2cccc(C)c2)C(C)C)S(=O)(=O)c2ccccc21 was read as CFTR F508del cor -2, EWS-Fli block -2, Env fusion inh 76*, PAX8 reporter -16 and FXN GAA850 act 7.
`O=C(/C=C/c1ccccc1)NCCc1ccc2c(c1)OCCO2` gave EWS-Fli block -4, Env fusion inh -19, PAX8 reporter 69* and FXN GAA850 act 3.
`c1ccc(-c2nc3ccccc3nc2-c2ccc(CN3CCC(c4nc5ccccc5[nH]4)CC3)cc2)cc1` gave CFTR F508del cor 1, EWS-Fli block 13, Env fusion inh 22 and PAX8 reporter 11.
CO[C@@H]1CN(C)C(=O)c2ccc(NS(C)(=O)=O)cc2OC[C@H](C)N(C(=O)c2ccc3c(c2)OCO3)C[C@H]1C was read as CFTR F508del cor 1, EWS-Fli block 2, Env fusion inh -2[16.7 µM] and PAX8 reporter -8.
`Cc1ccc(OCC(=O)Nc2ccccc2-c2ccccc2NC(=O)COc2ccc(C)cc2)cc1` gave Env fusion inh 91*, PAX8 reporter -11 and FXN GAA850 act 1.
Screening O=C(CC1CC1)N1[C@H](CO)[C@@H](c2ccccc2)C12CN(Cc1cc(F)ccc1F)C2 returned CFTR F508del cor 2 and EWS-Fli block 5.
`COc1ccc(C(=O)CSC2=C(C#N)C3(CCCCC3)C(C#N)=C(N)N2)cc1` gave Env fusion inh 76* and FXN GAA850 act 2.
Screening Cc1ccc(C(=O)Nc2ccc3c(c2)OCCO3)c(Cl)c1 returned CFTR F508del cor -3, EWS-Fli block 63*, Env fusion inh -5, PAX8 reporter 52 and FXN GAA850 act -6.
CCc1n[nH]c(=S)n1/N=C/c1c(O)ccc2ccccc12 was read as CFTR F508del cor 0, EWS-Fli block -28, Env fusion inh 56*, PAX8 reporter 16 and FXN GAA850 act 3.
For O=C(C[C@H]1C[C@H]2c3cc(NC(=O)C4CCOCC4)ccc3O[C@H]2[C@H](CO)O1)NC1CCCCC1 the results were CFTR F508del cor 0, EWS-Fli block 2 and PAX8 reporter 2.
For Oc1ccc(C[C@H]2CNC(=S)N2C[C@H]2CCCN2C[C@H](Cc2ccccc2)N2C[C@H](Cc3ccccc3)N(CC3CCCCC3)C2=S)cc1 the results were CFTR F508del cor -1, EWS-Fli block 14, Env fusion inh 82* and PAX8 reporter 39.
For COc1ccc(S(=O)(=O)Nc2ccc3c(c2)CC(=O)N([C@@H](C)CO)C[C@H](C)[C@H](CN(C)S(=O)(=O)c2ccc(F)cc2)O3)cc1 the results were CFTR F508del cor 0, EWS-Fli block 2, Env fusion inh 66*[16.7 µM] and PAX8 reporter -4.
`CO[C@@H]1CN(C)C(=O)c2ccc(NC(=O)c3cc(C)on3)cc2OC[C@@H](C)N(S(=O)(=O)c2cccc(F)c2)C[C@H]1C` gave CFTR F508del cor 1 and EWS-Fli block 11.
`COc1ccc(NC(=O)Nc2ccc3c(c2)CC(=O)N([C@H](C)CO)C[C@H](C)[C@@H](CN(C)S(C)(=O)=O)O3)cc1` gave CFTR F508del cor 1, EWS-Fli block 5, Env fusion inh 4[16.7 µM] and PAX8 reporter -11.
Screening O=C1c2ccccc2C(=O)N1CCCCN(C(=O)c1cc([N+](=O)[O-])cc([N+](=O)[O-])c1)c1ccc(Cl)cc1 returned CFTR F508del cor 1, EWS-Fli block -1, PAX8 reporter 83* and FXN GAA850 act 0.
For CC(C)CC#Cc1ccc([C@@H]2[C@@H](CO)N3CCCCN(C(=O)NC4CCCC4)C[C@H]23)cc1 the results were CFTR F508del cor 9.8*, EWS-Fli block 4 and PAX8 reporter -18.
Screening C[C@@H]1CN([C@@H](C)CO)C(=O)c2cccc(NC(=O)C3CCCCC3)c2O[C@H]1CN(C)CC1CCCCC1 returned CFTR F508del cor -2, EWS-Fli block 3, Env fusion inh 63*[16.7 µM] and PAX8 reporter -19.
For CC(=O)Oc1ccc2ccccc2c1C(NC(=O)Cc1ccccc1)c1ccc(Cl)cc1 (stereo not drawn) the results were Env fusion inh -94, PAX8 reporter 85* and FXN GAA850 act -4.
